# “And” between values parts separate entries of the source, which are not always exact repeats. Equal entries are not always repeated. Inconclusive results are not listed. Entries that show only a call come without a potency. Unmarked numbers belong to inactive results. The source made the active and inactive calls. Calls come from the whole dose curve; as a rule, active = well fitted curve in the direction sought with a large enough effect; inconclusive = small, poorly fitted or top-dose-only effect, or another doubt; inactive = no such curve, though single readings can be large; an effect the other way counts as inactive or inconclusive.
# What was measured:
# [1] = biological target: Cytochrome P450 3A7 (Homo sapiens) (UniProt P24462); assay: Cytochrome P450 family 3 subfamily A member 7 (CYP3A7) small molecule antagonists: luciferase biochemical qHTS assay (AID 1963596); note: nearly all actives have a fitted effect of over 40% in size; note: potency is the fitted concentration of half-maximal effect
# Sequence of Cytochrome P450 3A7 (Homo sapiens) (P24462 whole entry, looked up): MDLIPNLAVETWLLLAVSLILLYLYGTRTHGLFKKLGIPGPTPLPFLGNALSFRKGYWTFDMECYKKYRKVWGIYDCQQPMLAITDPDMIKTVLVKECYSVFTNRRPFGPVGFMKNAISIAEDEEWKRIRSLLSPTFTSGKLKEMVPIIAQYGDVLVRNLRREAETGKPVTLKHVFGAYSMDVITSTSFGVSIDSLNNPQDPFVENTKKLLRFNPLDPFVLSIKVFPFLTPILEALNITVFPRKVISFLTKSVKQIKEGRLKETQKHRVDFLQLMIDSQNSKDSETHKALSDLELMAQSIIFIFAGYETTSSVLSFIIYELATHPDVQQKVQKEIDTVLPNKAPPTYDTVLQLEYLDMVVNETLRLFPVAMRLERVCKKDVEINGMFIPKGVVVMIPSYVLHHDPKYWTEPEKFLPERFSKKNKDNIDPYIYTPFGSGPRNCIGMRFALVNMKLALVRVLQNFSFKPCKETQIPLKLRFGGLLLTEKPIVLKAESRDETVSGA
# Outline: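 Luminescence read-out (relative luminescence units) after 20 min with detection reagent, which stops the reaction. Enzyme, proluciferin substrate and compound preincubated 10 min, RT; NADPH regeneration system then started 1 h reaction. Ketoconazole as positive control.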
# [2] = Quantitative highthroughput screen to assess conditional lethalithy of NOMO1 cells grown in RPMI1640 with untreated serum (RPMI+s) (AID 1963876); note: nearly all actives have a fitted effect of over 35% in size
# Outline: (§1)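 Each medium arm—HPLM with 10% dialyzed FBS, or RPMI1640 with 5 mM glucose and 10% untreated or dialyzed FBS—was screened against an 11-point, 3-fold compound titration for 48 h at 37 °C, with CellTiter-Glo luminescence as endpoint.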
# [3] = Quantitative highthroughput screen to assess conditional lethalithy of NOMO1 cells grown in RPMI1640 with dialyzed fetal bovine serum (RPMI+ds) (AID 1963877); note: series mostly up to about 46 µM; nearly all actives have a fitted effect of over 30% in size
# Outline: as §1
# [4] = Quantitative highthroughput screen to assess conditional lethalithy of P12 Ichikawa cells grown in Human Plasma-Like Medium with dialyzed fetal bovine serum (HPLM+ds) (AID 1963879); conditions: Potency: viability; note: series mostly up to about 46 µM; nearly all actives have a fitted effect of over 35% in size
# Outline: as §1
# [5] = Quantitative highthroughput screen to assess conditional lethalithy of P12 Ichikawa cells grown in RPMI1640 with dialyzed fetal bovine serum (RPMI+ds) (AID 1963880); conditions: Potency: P12-Ichikawa viability; note: nearly all actives have a fitted effect of over 35% in size
# Outline: as §1
# [6] = Quantitative highthroughput screen to assess conditional lethalithy of P12 Ichikawa cells grown in RPMI1640 with untreated serum (RPMI+s) (AID 1963881); conditions: Potency: viability; note: series mostly up to about 46 µM; nearly all actives have a fitted effect of over 35% in size
# Outline: as §1
# [7] = Quantitative highthroughput screen to assess conditional lethalithy of SEM cells grown in Human Plasma-Like Medium with dialyzed fetal bovine serum (HPLM+ds) (AID 1963882)
# Outline: as §1
# [8] = Quantitative highthroughput screen to assess conditional lethalithy of SEM cells grown in RPMI1640 with dialyzed fetal bovine serum (RPMI+ds) (AID 1963884)
# Outline: as §1
# [9] = Cellular viability qHTS for adrenocortical cancer (ACC) cell line SW-13 (AID 1963989); conditions: SW-13 ACC cells viability, CellTiter-Glo, 48 h; activity (max response): hits give low values; note: nearly all actives have a fitted effect of over 65% in size; note: potency is the fitted concentration of half-maximal effect;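 for activity (max response): cells grown in serum-free medium with ITS supplement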
# Outline: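 Compound titrations (up to 46 uM final, in DMSO) were applied to SW-13 cells for 48 h at 37C/5% CO2. Reading used CellTiter-Glo after 20 min at room temperature; fitted curves yielded IC50 and efficacy.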
# [10] = Quantitative highthroughput screen to assess conditional lethalithy of SEM cells grown in RPMI1640 with unreated serum (RPMI+s) (AID 1963883); note: nearly all actives have a fitted effect of over 35% in size
# Outline: as §1
# [11] = Cellular viability qHTS for adrenocortical cancer (ACC) cell line NCI-H295R (AID 1963990); note: nearly all actives have a fitted effect of over 60% in size; note: potency is the fitted concentration of half-maximal effect
# Outline: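 Readout: CellTiter-Glo luminescence, 20 min RT. Exposure: 48 h, 37C/5% CO2. Cells: NCI-H295R, ITS-DMEM serum-free. Range: up to 46 uM. Analysis: 4PL fit, IC50 plus efficacy.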
# [12] = Quantitative highthroughput screen to assess conditional lethalithy of NOMO1 cells grown in Human Plasma-Like Medium with dialyzed fetal bovine serum (HPLM+ds) (AID 1963878); note: nearly all actives have a fitted effect of over 35% in size
# Outline: as §1
compound,measurement,setting,value
CCCCOc1ccc(C(=O)Nc2ccc(F)cc2F)cc1,Potency,[1],inactive
same,Potency,[2],inactive
same,Potency,[3],inactive
same,Potency,[4],inactive
same,Potency,[5],inactive
same,Potency,[6],inactive
same,Potency,[7],inactive
same,Potency,[8],inactive
same,activity (max response),[9],-9.55%
COc1c(N2C[C@@H]3CCCN[C@H]3C2)c(F)cc2c(=O)c(C(=O)O)cn(C3CC3)c12,Potency,[1],inactive
same,activity (max response),[9],-9.27%
CC(CN(C)C)C(C)(O)Cc1ccc(Cl)cc1 (centres undefined),Potency,[1],inactive
same,activity (max response),[9],6.59%
N[C@H]1CN(c2c(F)cc3c(=O)c(C(=O)O)cn(C4C[C@@H]4F)c3c2Cl)CC12CC2 (some centres undefined),Potency,[1],inactive
same,Potency,[3],inactive
same,Potency,[4],inactive
same,Potency,[5],inactive
same,Potency,[6],inactive
same,Potency,[10],inactive
same,activity (max response),[9],4.52%
same,Potency,[11],inactive
CC(C)(C)NCC(O)COc1ccc(NC(=O)NC2CCCCC2)cc1 (centres undefined),Potency,[1],inactive
same,activity (max response),[9],5.25%
C[C@@H]1CCO[C@H]2Cn3cc(C(=O)NCc4ccc(F)cc4F)c(=O)c(O)c3C(=O)N12,Potency,[1],inactive
same,Potency,[3],inactive
same,Potency,[12],inactive
same,Potency,[4],inactive
same,Potency,[5],inactive
same,Potency,[6],inactive
same,Potency,[7],inactive
same,Potency,[10],inactive
same,Potency,[8],inactive
CCOc1cc(C(=O)Nc2ccc(Cl)c(-c3nc4ccccc4[nH]3)c2)cc(OCC)c1OCC,Potency,[1],inactive
same,Potency,[4],inactive
same,Potency,[11],inactive
Nc1ncnc(Nc2ccccc2)n1,Potency,[1],inactive
same,activity (max response),[9],3.3%
N[C@@H](CSCCCO)C(=O)O,Potency,[1],inactive
same,activity (max response),[9],14.2%
CCc1ccc(C(=O)C(C)CN2CCCCC2)cc1 (centres undefined),Potency,[1],30.9 µM (active)
same,activity (max response),[9],-7.06%
CC(=O)Nc1ccc(OCC(O)CNC(C)C)cc1 (centres undefined),Potency,[1],inactive
same,activity (max response),[9],9.26%
CCc1nc(-c2cccc(C)c2)c(-c2ccnc(NC(=O)c3ccccc3)c2)s1,Potency,[1],inactive
same,Potency,[3],inactive
same,Potency,[7],inactive
same,Potency,[9],25.1 µM (active)
same,Potency,[11],28.2 µM (active)
CC(N)CCCC(C)(C)O (centres undefined),Potency,[1],inactive
same,activity (max response),[9],18.8%
CC(C)(Oc1ccc(Cl)cc1)C(=O)O,Potency,[1],inactive
same,activity (max response),[9],-3.02%
CCCCN(CCN(CCCC)C(=O)N1CCOCC1)C(=O)N1CCOCC1,Potency,[1],inactive
same,activity (max response),[9],13.7%
O=C(Nc1cccnc1)c1cc(-c2ccnc(F)c2)ccc1OCc1ccccc1,Potency,[1],inactive
same,activity (max response),[9],13.4%
same,Potency,[11],inactive
CCN(CC)CC(=O)Oc1ccc(NC(C)=O)cc1,Potency,[1],inactive
same,activity (max response),[9],13.2%
same,Potency,[11],inactive
CN(C)CCCO[C@@H]1[C@H]2OC(C)(C)O[C@H]2O[C@@H]1C(O)CO (some centres undefined),Potency,[1],inactive
same,activity (max response),[9],7.54%
same,Potency,[11],inactive
O=C(CCCCC(=O)Nc1c(I)cc(I)c(C(=O)O)c1I)Nc1c(I)cc(I)c(C(=O)O)c1I,Potency,[1],inactive
same,activity (max response),[9],10.3%
same,Potency,[11],inactive
O=C1c2cccc3c2[C@H](CCC3)CN1[C@@H]1CN2CCC1CC2,Potency,[1],inactive
same,activity (max response),[9],-4.45%
same,Potency,[11],inactive
COc1ccc(-c2cc(C(F)F)nn2-c2ccc(S(N)(=O)=O)cc2)cc1F,Potency,[1],inactive
same,activity (max response),[9],-7.1%
same,Potency,[11],inactive
Nc1ccn([C@@H]2O[C@H](CO)[C@@H](O)C2(F)F)c(=O)n1,Potency,[1],inactive
same,activity (max response),[9],-35% and -42.2%
same,Potency,[11],2.06 µM (active) and 794 nM (active)
C=CCN1C[C@H](C(=O)N(CCCN(C)C)C(=O)NCC)C[C@@H]2c3cccc4[nH]cc(c34)C[C@H]21,Potency,[1],inactive
same,activity (max response),[9],3.88%
same,Potency,[11],inactive
CO[C@@]1(NC(=O)Cc2cccs2)C(=O)N2C(C(=O)O)=C(COC(N)=O)CS[C@@H]21,Potency,[1],inactive
same,activity (max response),[9],12.4%
same,Potency,[11],inactive
Cc1ccc(C(=O)C(C)CN2CCCCC2)cc1 (centres undefined),Potency,[1],inactive
same,activity (max response),[9],-5.23%
same,Potency,[11],inactive
CC(C)N=C(N)/N=C(\N)Nc1ccc(Cl)cc1,Potency,[1],inactive
same,Potency,[11],inactive
Oc1cn2c(n1)Nc1ccc(Cl)c(Cl)c1C2,Potency,[1],inactive
same,activity (max response),[9],11.3%
same,Potency,[11],inactive
CCCCCCCCCCCCCCC[C@H](O)[C@@H](N)CO,Potency,[1],inactive
same,activity (max response),[9],1.16%
same,Potency,[11],inactive
Brc1ccccc1-c1ccccc1,Potency,[1],inactive
same,activity (max response),[9],7.98%
same,Potency,[11],inactive
CC1(C)S[C@@H]2[C@H](NC(=O)C(c3ccccc3)S(=O)(=O)O)C(=O)N2[C@H]1C(=O)O (some centres undefined),Potency,[1],inactive
same,activity (max response),[9],8.35%
same,Potency,[11],inactive
O=C(NN1CCCC1)NS(=O)(=O)c1ccc(Cl)cc1,Potency,[1],inactive
same,activity (max response),[9],2.56%
same,Potency,[11],inactive
O=C(NCC(=O)N1CCCC1)Nc1ccc2cnccc2c1,Potency,[1],inactive
same,activity (max response),[9],-10.6%
same,Potency,[11],inactive
O=C(O)c1cn(C2CC2)c2cc(Cl)c(F)cc2c1=O,Potency,[1],inactive
same,activity (max response),[9],13.4%
same,Potency,[11],inactive
CC(C)(C)c1ccc(C(=O)CCCCl)cc1,Potency,[1],inactive
same,activity (max response),[9],6.38%
same,Potency,[11],inactive
OCC(O)CS (centres undefined),Potency,[1],inactive
same,activity (max response),[9],8.13%
same,Potency,[11],inactive
CCO/C([O-])=N/c1c[n+](N2CCOCC2)no1,Potency,[1],inactive
same,activity (max response),[9],-2.98%
same,Potency,[11],inactive
COc1ccccc1OCC1CNC(=O)O1 (centres undefined),Potency,[1],inactive
same,activity (max response),[9],12.9%
same,Potency,[11],inactive
NCCO,Potency,[1],inactive
same,activity (max response),[9],7.88%
same,Potency,[11],inactive
CN1CCC(N(Cc2cccs2)c2ccccc2)CC1,Potency,[1],inactive
same,activity (max response),[9],6.02%
same,Potency,[11],inactive
CC(=O)c1cc2ccccc2s1,Potency,[1],inactive
same,activity (max response),[9],15.3%
same,Potency,[11],inactive
CCOC(N)=O,Potency,[1],inactive
same,activity (max response),[9],11.5%
same,Potency,[11],inactive
O=[N+]([O-])c1nccn1CO[C@@H](CO)[C@H](O)CO,Potency,[1],inactive
same,activity (max response),[9],-4.12%
same,Potency,[11],inactive

# From PubChem BioAssay (NCATS)
